A short description of assay [1]: qHTS assay for small molecule agonists of the p53 signaling pathway (AID 651631; calls by dose curve; further: nearly all actives have a fitted effect of over 15% in size). In outline: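 Testing took place in human colorectal HCT-116 cells with stable p53RE-driven beta-lactamase. After 16 h of compound exposure at 37 °C, a FRET substrate was added and fluorescence recorded 2 h later.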
A general note: In qHTS, concentration-response curves come from the screen itself.

A short description of assay [2]: qHTS assay for small molecule agonists of the p53 signaling pathway - cell viability (AID 651633; calls by dose curve; further: series mostly up to about 83 µM; nearly all actives have a fitted effect of over 30% in size). A digest of the protocol: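 p53RE-bla cells were treated with compound for 16 hours at 37 C. Cytotoxicity was then measured as CellTiter-Glo luminescence after 30 min at room temperature.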
Assay [3] in a line: qHTS assay for small molecule disruptors of the mitochondrial membrane potential - cell viability (AID 720634; calls by dose curve; further: nearly all actives have a fitted effect of over 20% in size; further: potency means the concentration at half of the fitted maximal effect). In outline: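 ATP-based luminescent viability readout (CellTiter-Glo, 30 min, room temperature) in HepG2 cells multiplexed with the m-MPI membrane potential dye; compound exposure lasted 1 hr at 37 C.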
A short description of assay [4]: qHTS assay for small molecule disruptors of the mitochondrial membrane potential (AID 720635). Further: potency means the concentration at half of the fitted maximal effect. In outline:
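HepG2 cells exposed to compound 1 hr at 37C, then Mito-MPS dye 30 min. Ratio read of aggregate (540/590 nm) versus monomer (490/535 nm) fluorescence.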

The nature of assay [5]: qHTS assay to test for compound auto fluorescence at 590 nm (red) in HepG2 cells (AID 720674). In outline:
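HepG2 cells, 2,000 per well in MEM with 10% FBS, attached overnight at 37 C, then got 23 nL compound or DMSO. After 1 hr at 37 C, 5% CO2, red fluorescence was read at 540/590 nm against Rose Bengal sodium as reference.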

Assay [6] can be described thus: qHTS assay to test for compound auto fluorescence at 460 nm (blue) in HEK293 cells (AID 720678). In outline: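 Cells were seeded and left to adhere for 4-5 hr at 37C. Compounds were then pin-transferred. After an overnight incubation at 37C under 5% CO2, intrinsic fluorescence at 405/460 nm was measured and referenced to triamterene.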
A short description of assay [7]: qHTS assay to test for compound auto fluorescence at 590 nm (red) in HEK293 cells (AID 720679). In outline:
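Each well held 2,000 HEK293 cells in medium containing 10% dialyzed FBS. Following 4-5 hr attachment at 37C, 23 nL test compound or DMSO was added; plates sat overnight, and red fluorescence (540/590nm) was recorded.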

Assay [8] in a line: qHTS assay to test for compound auto fluorescence at 535 nm (green) in HEK293 cells (AID 720680).
Assay [9] is described as follows: qHTS assay to test for compound auto fluorescence at 460 nm (blue) in HEK293 cell free culture (AID 720681). A digest of the protocol:
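Compounds were added to cell-free DMEM with 10% FBS and fluorescence read directly. The blue channel used 405 nm excitation and 460 nm emission, with triamterene as the reference fluorophore.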

Assay [10] can be described thus: qHTS assay to test for compound auto fluorescence at 535 nm (green) in HEK293 cell free culture (AID 720682). A digest of the protocol:
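DMEM + 10% FBS, cell-free; cpd or DMSO pinned in; Ex485/Em535 read; output as fluorescein-equivalent signal.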

Assay [11] is described as follows: qHTS assay to test for compound auto fluorescence at 590 nm (red) in HEK293 cell free culture (AID 720683). In outline:
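Cell-free wells of DMEM with 10% FBS received compound, and intrinsic fluorescence was read at excitation/emission 540/590 nm. Values expressed as equivalence to Rose Bengal sodium.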

Assay [12] can be described thus: qHTS assay to test for compound auto fluorescence at 590 nm (red) in HepG2 cell free culture (AID 720684). A digest of the protocol: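 Auto fluorescence equivalency versus Rose Bengal sodium, red channel Ex/Em 540/590 nm; compounds in cell-free MEM/10% FBS; DMSO vehicle control.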
Assay [13] can be described thus: qHTS assay to test for compound auto fluorescence at 460 nm (blue) in HepG2 cell free culture (AID 720685). In outline: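 Cell-free plates of MEM plus 10% FBS received 23 nL compound or DMSO vehicle; blue-channel (405/460 nm) intensity scored against triamterene as reference fluorophore.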
A short description of assay [14]: qHTS assay to test for compound auto fluorescence at 460 nm (blue) in HepG2 cells (AID 720687). In outline: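 HepG2 cells in MEM with 10% FBS, attached overnight at 37 C, were exposed to compound or DMSO for 1 hr at 37 C, 5% CO2. Blue fluorescence was read at 405/460 nm, with triamterene as reference fluorophore.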
A short description of assay [15]: qHTS assay for small molecules that induce genotoxicity in human embryonic kidney cells expressing luciferase-tagged ATAD5 (AID 651632). Further: nearly all actives have a fitted effect of over 15% in size. Further: potency means the concentration at half of the fitted maximal effect. In outline: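 Quantitative HTS in HEK293T expressing luciferase-tagged ATAD5, whose levels rise upon DNA damage. Exposure ran 16 hr at 37C and 5% CO2, with luminescence read 30 min after Amplite addition at room temperature.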

A short description of assay [16]: qHTS assay for small molecules that induce genotoxicity in human embryonic kidney cells expressing luciferase-tagged ATAD5 - cell viability (AID 651634; calls by dose curve; further: nearly all actives have a fitted effect of over 25% in size). A digest of the protocol:
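After 15.5 hr incubation with compound at 37C, 5% CO2, HEK293T ATAD5-luciferase cells received CellTiter-Fluor reagent; fluorescence intensity was quantified following 30 min at 37C.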

Assay [17] can be described thus: qHTS assay to test for compound auto fluorescence at 535 nm (green) in HepG2 cells (AID 720675).
The nature of assay [18]: qHTS assay to test for compound auto fluorescence at 535 nm (green) in HepG2 cell free culture (AID 720686).
The target of assay [19] is Glucocorticoid receptor (Homo sapiens) (UniProt P04150). The assay can be described thus: qHTS assay to identify small molecule agonists of the glucocorticoid receptor (GR) signaling pathway (AID 720691; active means well fitted activation curve with a large enough effect in the signal ratio in the repeat runs, not every such curve was filed as active; the % refers to the signal ratio). A digest of the protocol:
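Cells: GR-bla HeLa, endogenous GR with stably integrated GRE-beta-lactamase reporter. Treatment 18 h, 37 C, compounds delivered in DMSO. Detection via LiveBLAzer B/G FRET substrate, 2 h RT, fluorescence intensity.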

Assay [20] has the same target. The assay can be described thus: qHTS assay to identify small molecule antagonists of the glucocorticoid receptor (GR) signaling pathway (AID 720692; active means well fitted inhibition curve with a large enough effect in the signal ratio in the repeat runs, not every such curve was filed as active; the % refers to the signal ratio). A digest of the protocol:
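Quantitative HTS in antagonist format: HeLa cells expressing endogenous GR and a stably integrated GRE-bla reporter, stimulated with 5 nM dexamethasone (final) alongside test compounds for 18 h.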

Where “and” joins values, the source holds several entries; their conditions need not be identical. Equal values may be shown once. Results filed as inconclusive are left out. Where a structure was tested more than once in an assay, its records may differ in their call. Calls of active or inactive are those of the source. Unless noted, the call rests on the fitted dose curve; in most records, active means well fitted curve in the direction sought with a large enough effect in the repeat runs; inconclusive means weak or mixed curves; inactive means no such curve, though single readings can be large; an effect the other way counts as inactive or inconclusive.

Chain of Glucocorticoid receptor (Homo sapiens) (P04150 whole entry, looked up): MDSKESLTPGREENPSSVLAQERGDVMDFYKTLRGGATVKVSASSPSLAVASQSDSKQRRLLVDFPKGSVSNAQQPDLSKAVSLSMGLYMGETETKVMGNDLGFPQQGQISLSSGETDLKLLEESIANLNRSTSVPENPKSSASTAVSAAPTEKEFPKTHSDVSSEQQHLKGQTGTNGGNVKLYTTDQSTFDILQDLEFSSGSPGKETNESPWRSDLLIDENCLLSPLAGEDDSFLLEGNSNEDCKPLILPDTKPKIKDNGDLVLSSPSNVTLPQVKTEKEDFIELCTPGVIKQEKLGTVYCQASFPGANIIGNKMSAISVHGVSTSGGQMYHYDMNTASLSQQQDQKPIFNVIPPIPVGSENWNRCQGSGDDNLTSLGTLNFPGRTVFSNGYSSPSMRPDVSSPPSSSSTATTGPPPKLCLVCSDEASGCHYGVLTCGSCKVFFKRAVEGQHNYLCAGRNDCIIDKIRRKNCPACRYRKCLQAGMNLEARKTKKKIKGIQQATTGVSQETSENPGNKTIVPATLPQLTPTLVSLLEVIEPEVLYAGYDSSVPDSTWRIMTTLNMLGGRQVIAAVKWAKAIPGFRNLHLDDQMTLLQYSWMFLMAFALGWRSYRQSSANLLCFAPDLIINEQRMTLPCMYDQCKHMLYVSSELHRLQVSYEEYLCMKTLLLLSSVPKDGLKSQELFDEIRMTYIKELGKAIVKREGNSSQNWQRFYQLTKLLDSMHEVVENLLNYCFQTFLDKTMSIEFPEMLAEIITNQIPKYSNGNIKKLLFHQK

For `COP(=S)(OC)Oc1ccc([N+](=O)[O-])cc1`, the Potency entry in assay [1] and in [2] was “inactive” each time. Further, the Potency entry in assay [3] is “inactive and 54.5 µM (active)”; in assay [4], 34.4 µM (active). Further, the call in assay [5], in assay [6], in assay [7], in [8], in assay [9] and in [10] was inactive. In addition, the outcome in assay [11], in [12], in [13] and in assay [14] was inactive.

On to `Cc1ccc(N)c(N)c1`, for which the Potency in assay [15] was 68.8 µM (active) and 68.6 µM (active). For the same compound, the Potency result in assay [2], in assay [16], in assay [3], in assay [19] and in [20] was “inactive” each time. In addition, the call in [17], in [6], in [7], in assay [8], in assay [9] and in assay [10] was inactive. Also, the outcome in [11], in [12], in assay [13], in assay [18] and in assay [14] was inactive.

Regarding `O=C(NC(=O)c1c(F)cccc1F)Nc1ccc(Cl)cc1`, the Potency entry in [15], in [2], in assay [16], in assay [3] and in assay [4] was “inactive” each time. The call in assay [5], in assay [17], in assay [6], in assay [7], in [8] and in assay [9] was inactive. For the same compound, the call in assay [10], in assay [12], in assay [13], in assay [18] and in assay [14] was inactive.

For the compound `CCC(C)c1ccc(O)cc1` (configuration not stated), the Potency entry in [15], in assay [2], in assay [16], in [3], in assay [19] and in [20] was “inactive” each time. The Potency in assay [4] was 27.6 µM (active) and 24.3 µM (active). The compound was classed as inactive in assay [17], in assay [6], in assay [7], in assay [8], in assay [9] and in [10]. Moreover, the outcome in assay [12], in [13], in assay [18] and in [14] was inactive.

In the case of `Brc1ccc(Oc2cc(Br)c(Br)cc2Br)c(Br)c1`, the Potency entry in assay [15], in assay [2], in assay [16] and in [3] was “inactive” in each case. The Potency in assay [4] is 4.86 µM (active) and 8.7 µM (active). Moreover, the result in assay [5], in assay [17], in [6], in assay [7], in assay [8] and in assay [9] was inactive. Besides, the call in [10], in [11], in assay [12], in [13], in assay [18] and in assay [14] was inactive.

As to `CC(C)c1ccc(CO)cc1`, the Potency entry in [15], in assay [2], in assay [16] and in [3] was “inactive” each time. Also, the outcome in [6], in assay [7], in assay [8], in [9], in assay [10] and in assay [11] was inactive. Moreover, the result in assay [12], in [13], in [18] and in assay [14] was inactive.

For `CCCCN(CC)c1c([N+](=O)[O-])cc(C(F)(F)F)cc1[N+](=O)[O-]`, the Potency result in assay [15], in [2], in assay [16], in assay [3], in assay [19] and in [20] was “inactive” throughout. Further, the Potency in assay [4] is 6.86 µM (active). Besides, the call in [17], in [6], in assay [7], in assay [8], in assay [9] and in assay [10] was inactive. The compound was called inactive in assay [11], in assay [12], in [13] and in [14].

For `CCOCN(C(=O)CCl)c1c(C)cccc1CC`, the Potency result in assay [15], in assay [2], in assay [16], in assay [3] and in [19] was “inactive” throughout. The outcome in [5], in assay [17], in assay [6], in assay [7], in assay [8] and in assay [9] was inactive. The outcome in assay [10], in assay [12], in [13] and in assay [14] was inactive.

The record behind these values is PubChem BioAssay (Tox21).
